Sampled rows, rich in hits. Any-hit rate of the full collection: about 3.7%.
BoNT A protease – inhibitors of Botulinum neurotoxin A light chain protease; multiplex microsphere protease substrate cleavage, flow cytometry; inhibition, % at 10 µM; actives 0.17% (n = 360,000); note: plate controls were buffer without enzyme for full effect and enzyme alone for no effect
MazEF act – MazEF (E. coli) toxin RNase activation; FAM/BHQ RNA-DNA oligo cleavage fluorescence, 5 h; P0AE70; actives 0.32% (n = 350,000); activation, % at 20 µM; in the data active = activation above about 50%
Target sequence (P0AE70 whole entry, looked up): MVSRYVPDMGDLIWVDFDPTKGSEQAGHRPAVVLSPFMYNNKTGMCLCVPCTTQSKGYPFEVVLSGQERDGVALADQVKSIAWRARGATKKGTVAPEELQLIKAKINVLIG
Anthrax LF inh2 – anthrax lethal factor protease inhibition; P15917; multiplex microsphere protease cleavage assay, LF; inhibition, % at 10 µM; actives 0.12% (n = 360,000); AID 588501; note: plate controls were buffer without enzyme for full effect and enzyme alone for no effect
Autofluor counter – compound fluorescence in toxin protease inhibitor counterscreen; AID 624483; fluorescence intensity (test concentration not listed); actives 3.1% (n = 360,000); compound autofluorescence counterscreen, microsphere flow cytometry; stronger effect = higher value; in the data active = fluorescence intensity above about 16000; inconclusive = no clear call, values can overlap the other calls
BoNT-F LC inh – BoNT F light chain protease inhibition; Multiplex microsphere protease cleavage assay, flow cytometry; inhibition, % at 10 µM; actives 0.22% (n = 360,000); AID 588497; in the data active = inhibition above about 35%, passing the limit was not always enough; inconclusive = no clear call, values can overlap the other calls; note: plate controls were buffer without enzyme for full effect and enzyme alone for no effect
BoNTA LC inh 1 – blocks botulinum neurotoxin A light chain protease. actives 3% (n = 720). multiplex microsphere protease assay, flow cytometry. inhibition, % at 10 µM. shares compounds with BoNT-F LC inh; in the data active = inhibition above about 32%
BoNT-F LC CP1 – blocks botulinum neurotoxin F light chain protease | shares compounds with BoNT-F LC inh | multiplex microsphere protease cleavage assay, flow cytometry | inhibition, % at 10 µM | AID 602140 | 720 tested, under 10 active; call rule not given here
Anthrax LF CP1 – Bacillus anthracis lethal factor protease inhibition; shares compounds with BoNT-F LC inh; multiplex microsphere protease cleavage assay, LF; inhibition, % at 10 µM; 720 tested, under 10 active; AID 602142; call rule not given here
Numbers without * were called inactive; ? = inconclusive; . = not tested or not shown. Cut-off read from the data, not from the text of the source, unless noted: active = inhibition above about 30%; inconclusive = no clear call, values can overlap the other calls; inactive = below that.

SMILES | BoNT A protease | MazEF act | Anthrax LF inh2 | Autofluor counter | BoNT-F LC inh | BoNTA LC inh 1 | BoNT-F LC CP1 | Anthrax LF CP1
COc1ccc(CNC(=O)N[C@@H](Cc2c[nH]c3ccccc23)C(=O)O)cc1 | 5 | 3 | 9 | 2964 | 77* | -1 | 2 | 0
COc1cc2c(cc1OC)C(C)N(S(=O)(=O)c1cccs1)CC2 (stereo not given) | 6 | -6 | 32* | 3519 | -7 | 1 | -2 | -1
CCOC(=O)C1=CN(Cc2cccc(F)c2)S(=O)(=O)N(C)C1CCc1ccccc1 (stereo not given) | -1 | -3 | 8 | 2963 | 0 | . | . | .
Cn1nc(C(=O)NCC(=O)Nc2ccc(F)c(F)c2F)c2ccccc2c1=O | . | 5 | . | . | . | . | . | .
Cn1c2ccccc2c(=O)c2c(=O)n(-c3ccccc3)c(-c3ccc(C(C)(C)C)cc3)nc21 | 4 | -9 | 36* | 4082 | ? | -2 | 0 | 2
N/C(=N\OC(=O)CCC1CCCC1)c1ccc(Br)cc1 | 3 | -3 | -1 | 5296 | -1 | . | . | .
CSc1cnc2c(N)nc(N(C)C)nc2n1 | 6 | 3 | 4 | 2866 | 49* | -1 | -1 | -2
CC(CCc1ccccc1)NC(=O)Cn1cccc1C(=O)c1ccccc1 (stereo not given) | -1 | -2 | -1 | 5508 | 3 | . | . | .
NC(=O)c1ccccc1N | 0 | 2 | 4 | 3998 | 4 | . | . | .
COc1ccc(C(=O)NCCn2ccc3ccccc32)c(OC)c1 | 9 | 3 | 14 | 10678 | -1 | 0 | 0 | 6
CCOC(=O)c1c(NC(=S)N2CCOCC2)sc(C)c1C | 2 | -5 | 5 | 3766 | 48* | -3 | -6 | -3
CC(C)C[C@@H](CN1CCC[C@@H]1CN1C(=S)NC[C@@H]1Cc1ccc(O)cc1)N1C[C@H](Cc2ccccc2)N(CCc2ccccc2)C1=S | 0 | . | 0 | 6067 | 0 | . | . | .
COc1cccc(C(=O)Nc2c(C(N)=O)oc3ccccc23)c1 | 0 | 11 | 4 | 5839 | -4 | . | . | .
CC(C)CC(=O)Nc1c2c(nn1-c1cccc(Cl)c1)CS(=O)C2 (stereo not given) | 1 | 6 | -13 | 3592 | 9 | . | . | .
CCc1cc(C(=O)c2ccc(Br)cc2)c(NC(=O)CN(CC)CC)s1 | -2 | -6 | 32* | 4112 | ? | 0 | -4 | -1
CCN(C(=O)c1ccc(C)c(Br)c1)c1ccccc1 | 6 | -1 | 1 | 2754 | 60* | -1 | -2 | 0
COc1cc(OC)cc(C(=O)Nn2cnnc2)c1 | 3 | 6 | 37* | 3694 | ? | 0 | -6 | -2
O=C(NCCN1CCOCC1)c1cc(-c2cccc(O)c2)on1 | 0 | 9 | 2 | 5980 | 0 | . | . | .
Cc1scc(-c2n[nH]c(=S)n2C(C)c2ccccc2)c1C (stereo not given) | 0 | 0 | -1 | 2582 | -5 | . | . | .
COc1ccc(C2CC(c3cccs3)=NN2c2nc(-c3ccccc3)cs2)cc1OC (stereo not given) | 19 | -1 | 16 | 4635 | 2 | 8 | -2 | 9
COc1ccccc1-c1nc2cc3ccccc3cc2nc1-c1ccccc1 | 48* | 9 | 19 | 2643 | 10 | 14 | 3 | 14
CCCC(=O)NCc1ccc2c(c1)cc(C)n2C | 17 | 1 | -3 | 4194 | -37 | 3 | -7 | 0
CSc1ncccc1C(=O)Nc1ccc2c(c1)OCCO2 | 0 | 6 | 7 | 2947 | 5 | . | . | .
COC(=O)Cc1ccc(NC(=S)N2CCN(c3ccccn3)CC2)cc1 | 178* | 1 | 64* | 2756 | -13 | 0 | -1 | -3
CS(=O)(=O)Nc1ccc(C2=NN(C(=O)CCCC(=O)O)C(c3cccs3)C2)cc1 (stereo not given) | -4 | -7 | -3 | 4361 | 37* | 0 | -3 | -4
Cc1ccc(NC(=O)CN(C)C(=O)c2ccccc2OCc2c(C)noc2C)cc1 | 89* | -1 | ? | ? | ? | 0 | 0 | -2
CS(=O)(=O)N(CC(=O)N1CCOCC1)c1ccccc1 | -2 | 12 | 45* | 4311 | ? | 0 | -1 | 3
CCOCCCNC(=O)CN1C(=O)c2cccc3cccc1c23 | 3 | -19 | -4 | 3541 | 39* | -1 | -5 | -2
